# Where “and” joins values, the source holds several entries; their conditions need not be identical. Equal values may be shown once. About 83,000 compounds went through this panel and 20% of them were active in at least one assay; those are over-represented in the sample as a whole.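 Compound tested at a single concentration for 48 hours in 96-well plates; a percent growth value below 10 was scored as active.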 Unmarked numbers belong to inactive results. Calls of active or inactive are those of the source.
# Test system: MDA-MB-468 breast
# Assay: NCI-60 one-dose screen, 48 h (100 = growth as untreated, 0 = no growth, -100 = all killed)
# Conditions: 10 µM unless noted
row,SMILES,growth
1,c1ccc(-c2oc(-c3ccccc3)c(CN3CCCCC3)c2CN2CCCCC2)cc1,-35.9% (active)
2,O=C(CCCCCCCn1cc(-c2cccnc2)nn1)Nc1ccccc1-c1ccccc1,48.2%
3,CCN1CCN(S(=O)(=O)c2oc(-c3ccc(Cl)cc3)nc2C#N)CC1,24%
4,COc1ccc(/C=N/C2=C(C#N)C(c3ccccc3)c3ccc4ccccc4c3O2)cc1 (stereo not given),17.9%
5,Cc1ccc2[nH]c(=O)cc(-n3nncc3COc3ccc(C=O)cc3)c2c1,114%
6,FC(F)(F)c1cn(CCN2CCOCC2)c2ncnc(Cl)c12,9.54% (active)
7,C/C(=N/NC(=O)Cn1c2ccccc2c2ccncc21)c1cccs1,105%
8,O=c1cc(C2NNC(=S)N2)c2ccc3ccccc3c2o1 (stereo not given),128%
9,CC(C)(C)c1cc(O)c(O)c(C(C)(C)C)c1,40.4%
10,Cc1cn(C(C=O)OC(C=O)CO)c(=O)[nH]c1=O (stereo not given),113%
11,COc1ccc(-n2ncc3c4nc(OC)c(S(=O)(=O)c5ccccc5)cc4ccc32)cc1,51.9%
12,CCNc1nc(-c2ccc(Cl)c(OC)c2)c(-c2ccnc(NCCCNS(=O)(=O)c3ccc(Cl)cc3)n2)s1,63.3%
13,Cc1cccc(NC(=O)c2sc3nc4c(cc3c2N)CCCC4)c1C,19.3%
14,COc1ccc(/C=N/Nc2nc(Nc3ccccc3)nc(Nc3ccc(S(N)(=O)=O)cc3)n2)cc1,76.3%
15,CCN1CCN(C(=O)[C@]23CC[C@@H](C)[C@H](C)[C@@H]2C2=CC[C@@H]4[C@@]5(C)C/C(=C/c6cccnc6)C(=O)C(C)(C)[C@@H]5CC[C@@]4(C)[C@]2(C)CC3)CC1,16.4%
16,Fc1ccc(CNc2c3ccccc3nc3ccccc23)c(F)c1,-4.03% (active)
17,CN1CCN(c2ccc3nc(-c4ccc5nc(-c6ccc(OCCC(C)(C)C)cc6)[nH]c5c4)[nH]c3c2)CC1,-17.9% (active)
18,Cn1cc(-c2nc(-c3c[nH]c4ccncc34)cs2)c2ccccc21,-12.2% (active)
19,NCCOc1ncccc1/C=C1\C2C=CC=CC2C2C=CC(F)=CC12 (stereo not given),-7.18% (active)
20,CN(C)c1ccc(/C=C/c2c(F)cccc2F)cc1,81.3%

row,SMILES,growth
1,CCOC(=O)CC1CSC(c2cccc(Cl)c2)=N1 (stereo not given),108%
2,CCCCCCCC/C=C\CCCCCCCCOc1ccc(CC(=O)NCC[N+]2(C)CCOCC2)cc1,43.9%
3,Oc1c(CN2CCOCC2)cc(COCc2ccccc2)c2cccnc12,12.1%
4,O=C(Oc1ccc(CCl)cc1)c1ccccc1,-62.7% (active)
5,C(#CCN1CCOCC1)CCCN1CCOCC1,93.6% and 110%
6,CCOCC[P+](c1ccccc1)(c1ccccc1)c1ccccc1,2.17% (active)
7,CNC(=O)c1cc(Oc2cccc3nc(NC(=O)Nc4ccc(F)cc4F)ccc23)ccn1,42.1%
8,COc1cccc2nc3n(c12)C(c1c(F)cccc1F)SC3 (stereo not given),89.2%
9,CCCCCSc1ccc2nc(NC(=O)OCCC)sc2c1,9.55% (active)
10,N=C(N)c1ccc(-c2ccc(-c3ccc(Cl)cn3)s2)cc1,-28.2% (active)
11,COc1ccc2c(c1)/C(=C/c1cc(OC)c(OC)c(OC)c1)C(=O)N2C,25.9%
12,C#CCN(C)CCCOc1ccc(NC(=O)CCCCCCC(=O)NO)cc1Cl,-0.749% (active)
13,CC(C)(C)NC(=O)C(OC(=O)c1cccc(Cl)c1)c1ccc(Cl)cc1 (stereo not given),87.9%
14,COc1cc(-c2nn(C(C)(C)C)cc2-c2ccnc(NCCCNS(=O)(=O)c3ccc(C)cc3)n2)ccc1Cl,79%
15,O=C1NC(=O)c2c1c1c3ccccc3ccc1c1[nH]c3ccc(Br)cc3c21,-12.5% (active)
16,CC/C=C\C[C@H](O)C/C=C1/C(=O)C=C[C@@H]1C/C=C\CCCC(=O)NC,-47.4% (active)
17,CSc1nc2sc3cc(Cl)c(Cl)cc3n2c(=N)c1C#N,72.6%
18,CNC(=O)c1cc(Oc2ccc3nc(NC(=O)Nc4ccc(Cl)c(C(F)(F)F)c4)sc3c2)ccn1,-5.09% (active)
19,C=CCN(CCOC(=O)c1ccc([N+](=O)[O-])cc1)CCOC(=O)c1ccc([N+](=O)[O-])cc1,105%
20,c1cnc2n[nH]c(Nc3ncnc4c3sc3ncccc34)c2c1,96.5%
